{"source": "PubChem BioAssay AID1159580", "about": "(chemical genetic matrix, 2015)", "test": "chemical genetic growth profiling, strain panel (AID 1159580);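 note: tested at 20 µM; growth read once vehicle control cultures reached saturation at 30 °C; 1 = growth at the plate median or of vehicle wells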", "conditions": "S. cerevisiae deletion strains, growth OD", "note": "The whole screen tested about 5,500 compounds, of which about 2,000 (36%) were called active. Roughly 18% stayed inconclusive and do not appear here. The list shows a part of the results. A number with no mark means an inactive call. Cut-off read from the data, not from the text of the source: active = normalized growth mostly below about 0.91 (no sharp cut-off); inconclusive = no clear call, values can overlap the other calls; inactive = mostly above about 0.92."}
{"smiles": "c1ccc2c(Cc3c[nH]c4ccccc34)c[nH]c2c1", "values": [{"measurement": "normalized growth", "setting": "locus YAL021C, strain ccr4, stronger effect = lower value", "result": "0.848 (active)"}, {"measurement": "normalized growth", "setting": "locus YAL026C, strain drs2, stronger effect = lower value", "result": "0.263 (active)"}, {"measurement": "normalized growth", "setting": "locus YAL030W, strain snc1, stronger effect = lower value", "result": "0.785 (active)"}, {"measurement": "normalized growth", "setting": "locus YBL061C, strain skt5, stronger effect = lower value", "result": "0.51 (active)"}, {"measurement": "normalized growth", "setting": "locus YBR009C, strain hhf1, stronger effect = lower value", "result": "0.341 (active)"}, {"measurement": "normalized growth", "setting": "locus YBR023C, strain chs3, stronger effect = lower value", "result": "0.523 (active)"}, {"measurement": "normalized growth", "setting": "locus YBR171W, strain sec66, stronger effect = lower value", "result": "0.515 (active)"}, {"measurement": "normalized growth", "setting": "locus YBR231C, strain swc5, stronger effect = lower value", "result": "0.501 (active)"}, {"measurement": "normalized growth", "setting": "locus YBR279W, strain paf1, stronger effect = lower value", "result": "0.496 (active)"}, {"measurement": "normalized growth", "setting": "locus YCL011C, strain gbp2, stronger effect = lower value", "result": "0.319 (active)"}, {"measurement": "normalized growth", "setting": "locus YCL016C, strain dcc1, stronger effect = lower value", "result": "0.543 (active)"}, {"measurement": "normalized growth", "setting": "locus YCL069W, strain vba3, stronger effect = lower value", "result": "0.364 (active)"}, {"measurement": "normalized growth", "setting": "locus YCR088W, strain abp1, stronger effect = lower value", "result": "0.632 (active)"}, {"measurement": "normalized growth", "setting": "locus YDL005C, strain med2, stronger effect = lower value", "result": 0.939}, {"measurement": "normalized growth", "setting": "locus YDL040C, strain nat1, stronger effect = lower value", "result": "0.784 (active)"}, {"measurement": "normalized growth", "setting": "locus YDR001C, strain nth1, stronger effect = lower value", "result": "0.824 (active)"}, {"measurement": "normalized growth", "setting": "locus YDR069C, strain doa4, stronger effect = lower value", "result": 1}, {"measurement": "normalized growth", "setting": "locus YDR137W, strain rgp1, stronger effect = lower value", "result": "0.331 (active)"}, {"measurement": "normalized growth", "setting": "locus YDR159W, strain sac3, stronger effect = lower value", "result": "0.547 (active)"}, {"measurement": "normalized growth", "setting": "locus YDR195W, strain ref2", "result": "1.24 [resistant] (active)"}, {"measurement": "normalized growth", "setting": "locus YDR297W, strain sur2, stronger effect = lower value", "result": "0.704 (active)"}, {"measurement": "normalized growth", "setting": "locus YDR334W, strain swr1, stronger effect = lower value", "result": "0.459 (active)"}, {"measurement": "normalized growth", "setting": "locus YDR335W, strain msn5, stronger effect = lower value", "result": "0.501 (active)"}, {"measurement": "normalized growth", "setting": "locus YDR392W, strain spt3, stronger effect = lower value", "result": "0.11 (active)"}, {"measurement": "normalized growth", "setting": "locus YEL003W, strain gim4, stronger effect = lower value", "result": "0.282 (active)"}, {"measurement": "normalized growth", "setting": "locus YEL037C, strain rad23, stronger effect = lower value", "result": "0.779 (active)"}, {"measurement": "normalized growth", "setting": "locus YEL061C, strain CIN8 (second series), stronger effect = lower value", "result": "0.413 (active)"}, {"measurement": "normalized growth", "setting": "locus YER015W, strain faa2, stronger effect = lower value", "result": "0.443 (active)"}, {"measurement": "normalized growth", "setting": "locus YER016W, strain bim1, stronger effect = lower value", "result": "0.681 (active)"}, {"measurement": "normalized growth", "setting": "locus YER111C, strain swi4, stronger effect = lower value", "result": "0.455 (active)"}, {"measurement": "normalized growth", "setting": "locus YER155C, strain BEM2 (second series), stronger effect = lower value", "result": "0.147 (active)"}, {"measurement": "normalized growth", "setting": "locus YFR010W, strain ubp6, stronger effect = lower value", "result": "0.836 (active)"}, {"measurement": "normalized growth", "setting": "locus YGL167C, strain pmr1, stronger effect = lower value", "result": 0.958}, {"measurement": "normalized growth", "setting": "locus YGL173C, strain kem1, stronger effect = lower value", "result": "0.765 (active)"}, {"measurement": "normalized growth", "setting": "locus YGL227W, strain vid30, stronger effect = lower value", "result": "0.154 (active)"}, {"measurement": "normalized growth", "setting": "locus YGL240W, strain doc1, stronger effect = lower value", "result": "0.68 (active)"}, {"measurement": "normalized growth", "setting": "locus YGL253W, strain hxk2, stronger effect = lower value", "result": "0.348 (active)"}, {"measurement": "normalized growth", "setting": "locus YHR013C, strain ard1, stronger effect = lower value", "result": "0.617 (active)"}, {"measurement": "normalized growth", "setting": "locus YHR027C, strain rpn1, stronger effect = lower value", "result": "0.615 (active)"}, {"measurement": "normalized growth", "setting": "locus YHR030C, strain SLT2, stronger effect = lower value", "result": "0.428 (active)"}, {"measurement": "normalized growth", "setting": "locus YHR079C, strain IRE1, stronger effect = lower value", "result": "0.531 (active)"}, {"measurement": "normalized growth", "setting": "locus YHR142W, strain chs7, stronger effect = lower value", "result": "0.202 (active)"}, {"measurement": "normalized growth", "setting": "locus YJL092W, strain hpr5, stronger effect = lower value", "result": "0.635 (active)"}, {"measurement": "normalized growth", "setting": "locus YJL095W, strain BCK1 (second series), stronger effect = lower value", "result": "0.47 (active)"}, {"measurement": "normalized growth", "setting": "locus YJL095W, strain BCK1, stronger effect = lower value", "result": "0.528 (active)"}, {"measurement": "normalized growth", "setting": "locus YJL115W, strain asf1, stronger effect = lower value", "result": "0.811 (active)"}, {"measurement": "normalized growth", "setting": "locus YJL129C, strain trk1, stronger effect = lower value", "result": "0.518 (active)"}, {"measurement": "normalized growth", "setting": "locus YJL154C, strain vps35, stronger effect = lower value", "result": "0.794 (active)"}, {"measurement": "normalized growth", "setting": "locus YJL164C, strain tpk1, stronger effect = lower value", "result": "0.429 (active)"}, {"measurement": "normalized growth", "setting": "locus YJL166W, strain qcr8, stronger effect = lower value", "result": "0.356 (active)"}, {"measurement": "normalized growth", "setting": "locus YJR066W, strain TOR1, stronger effect = lower value", "result": "0.54 (active)"}, {"measurement": "normalized growth", "setting": "locus YKL160W, strain elf1, stronger effect = lower value", "result": "0.388 (active)"}, {"measurement": "normalized growth", "setting": "locus YKR026C, strain gcn3, stronger effect = lower value", "result": "0.763 (active)"}, {"measurement": "normalized growth", "setting": "locus YKR091W, strain srl3, stronger effect = lower value", "result": "0.802 (active)"}, {"measurement": "normalized growth", "setting": "locus YLL001W, strain dnm1, stronger effect = lower value", "result": "0.421 (active)"}, {"measurement": "normalized growth", "setting": "locus YLL026W, stronger effect = lower value", "result": "0.469 (active)"}, {"measurement": "normalized growth", "setting": "locus YLL041C, strain sdh2, stronger effect = lower value", "result": "0.758 (active)"}, {"measurement": "normalized growth", "setting": "locus YLR027C, strain aat2, stronger effect = lower value", "result": "0.446 (active)"}, {"measurement": "normalized growth", "setting": "locus YLR113W, strain HOG1, stronger effect = lower value", "result": "0.648 (active)"}, {"measurement": "normalized growth", "setting": "locus YLR221C, strain rsa3, stronger effect = lower value", "result": "0.343 (active)"}, {"measurement": "normalized growth", "setting": "locus YLR258W, strain gsy2, stronger effect = lower value", "result": "0.722 (active)"}, {"measurement": "normalized growth", "setting": "locus YLR262C, strain YPT6 (second series), stronger effect = lower value", "result": "0.348 (active)"}, {"measurement": "normalized growth", "setting": "locus YLR320W, strain mms22, stronger effect = lower value", "result": "0.235 (active)"}, {"measurement": "normalized growth", "setting": "locus YLR342W, strain FKS1, stronger effect = lower value", "result": "0.518 (active)"}, {"measurement": "normalized growth", "setting": "locus YLR357W, strain rsc2, stronger effect = lower value", "result": 0.876}, {"measurement": "normalized growth", "setting": "locus YLR370C, strain arc18, stronger effect = lower value", "result": "0.57 (active)"}, {"measurement": "normalized growth", "setting": "locus YLR384C, strain iki3, stronger effect = lower value", "result": "0.829 (active)"}, {"measurement": "normalized growth", "setting": "locus YML120C, strain ndi1, stronger effect = lower value", "result": "0.324 (active)"}, {"measurement": "normalized growth", "setting": "locus YMR058W, strain fet3, stronger effect = lower value", "result": "0.322 (active)"}, {"measurement": "normalized growth", "setting": "locus YMR125W, strain sto1, stronger effect = lower value", "result": "0.469 (active)"}, {"measurement": "normalized growth", "setting": "locus YMR129W, stronger effect = lower value", "result": "0.647 (active)"}, {"measurement": "normalized growth", "setting": "locus YMR205C, strain PFK2, stronger effect = lower value", "result": "0.506 (active)"}, {"measurement": "normalized growth", "setting": "locus YMR231W, strain pep5, stronger effect = lower value", "result": "0.249 (active)"}, {"measurement": "normalized growth", "setting": "locus YNL071W, strain lat1, stronger effect = lower value", "result": "0.106 (active)"}, {"measurement": "normalized growth", "setting": "locus YNL183C, strain NPR1, stronger effect = lower value", "result": "0.593 (active)"}, {"measurement": "normalized growth", "setting": "locus YNL209W, strain ssb2, stronger effect = lower value", "result": "0.644 (active)"}, {"measurement": "normalized growth", "setting": "locus YNL248C, strain rpa49, stronger effect = lower value", "result": "0.629 (active)"}, {"measurement": "normalized growth", "setting": "locus YNL322C, strain KRE1 (second series), stronger effect = lower value", "result": "0.73 (active)"}, {"measurement": "normalized growth", "setting": "locus YNR049C, strain mso1, stronger effect = lower value", "result": "0.674 (active)"}, {"measurement": "normalized growth", "setting": "locus YOR001W, strain rrp6, stronger effect = lower value", "result": "0.531 (active)"}, {"measurement": "normalized growth", "setting": "locus YOR070C, strain gyp1, stronger effect = lower value", "result": "0.379 (active)"}, {"measurement": "normalized growth", "setting": "locus YOR080W, strain dia2, stronger effect = lower value", "result": "0.772 (active)"}, {"measurement": "normalized growth", "setting": "locus YOR083W, strain WHI5, stronger effect = lower value", "result": "0.419 (active)"}, {"measurement": "normalized growth", "setting": "locus YOR106W, strain vam3, stronger effect = lower value", "result": "0.43 (active)"}, {"measurement": "normalized growth", "setting": "locus YOR231W, strain MKK1, stronger effect = lower value", "result": "0.511 (active)"}, {"measurement": "normalized growth", "setting": "locus YOR265W, strain rbl2, stronger effect = lower value", "result": "0.534 (active)"}, {"measurement": "normalized growth", "setting": "locus YOR270C, strain vph1, stronger effect = lower value", "result": "0.338 (active)"}, {"measurement": "normalized growth", "setting": "locus YOR290C, strain snf2, stronger effect = lower value", "result": "0.219 (active)"}, {"measurement": "normalized growth", "setting": "locus YPL051W, strain arl3, stronger effect = lower value", "result": "0.264 (active)"}, {"measurement": "normalized growth", "setting": "locus YPL078C, strain atp4, stronger effect = lower value", "result": "0.363 (active)"}, {"measurement": "normalized growth", "setting": "locus YPL106C, strain sse1, stronger effect = lower value", "result": 1}, {"measurement": "normalized growth", "setting": "locus YPL240C, strain hsp82, stronger effect = lower value", "result": "0.63 (active)"}, {"measurement": "normalized growth", "setting": "locus YPL256C, strain CLN2, stronger effect = lower value", "result": "0.652 (active)"}]}
